The record followed here is PMC7862700, “An all-to-all approach to the identification of sequence-specific readers for epigenetic DNA modifications on cytosine”.

Experiment in all cases: DAPPL (digital affinity profiling via proximity ligation, sequencing); 10 mM Tris-HCl pH 7.5, 50 mM NaCl, 1 mM DTT, 4% glycerol, room temperature, 30 min; GST-TFs on glutathione beads, 16-mer random dsDNA library, 0.1% formaldehyde crosslink after washing; high values mean tight binding
What all share (settings): protein: recombinant; tags: N-terminal GST; dsDNA, one strand shown

One experiment addresses T1, FLI1 (Homo sapiens, UniProt Q01543 1-452).
T1 sequence: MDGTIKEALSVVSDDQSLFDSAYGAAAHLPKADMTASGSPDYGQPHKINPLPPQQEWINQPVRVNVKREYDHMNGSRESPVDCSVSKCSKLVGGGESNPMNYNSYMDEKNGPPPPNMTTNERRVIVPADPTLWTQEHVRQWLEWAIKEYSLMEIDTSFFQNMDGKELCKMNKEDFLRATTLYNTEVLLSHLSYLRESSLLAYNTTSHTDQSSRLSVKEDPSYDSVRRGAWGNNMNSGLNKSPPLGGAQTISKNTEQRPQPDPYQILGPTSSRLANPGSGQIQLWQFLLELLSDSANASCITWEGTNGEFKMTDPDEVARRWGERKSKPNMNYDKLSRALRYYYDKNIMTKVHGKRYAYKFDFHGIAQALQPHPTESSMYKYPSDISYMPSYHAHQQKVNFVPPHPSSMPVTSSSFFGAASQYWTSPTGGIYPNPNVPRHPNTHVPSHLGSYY
The essentials:
(§1)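 Beads coated with glutathione captured GST-fused human transcription factors that had been expressed in yeast, and the factors were then given DNA barcodes and pooled with a tag-only sample. The pools were incubated with 200 nmole of a random double-stranded 16-mer DNA library in Tris/NaCl/DTT/glycerol buffer for 30 min at room temperature, washed, crosslinked with 0.1% formaldehyde and proximity-ligated with BsaI/T4 ligase at 37 °C for 1 h. PCR amplification and Illumina NextSeq500 sequencing came last. Binding signal is each hexamer's read frequency for a factor divided by its frequency for the tag-only sample.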

A further experiment has as its target T2, ELK1 (Homo sapiens, UniProt P19419 1-428).
T2 sequence: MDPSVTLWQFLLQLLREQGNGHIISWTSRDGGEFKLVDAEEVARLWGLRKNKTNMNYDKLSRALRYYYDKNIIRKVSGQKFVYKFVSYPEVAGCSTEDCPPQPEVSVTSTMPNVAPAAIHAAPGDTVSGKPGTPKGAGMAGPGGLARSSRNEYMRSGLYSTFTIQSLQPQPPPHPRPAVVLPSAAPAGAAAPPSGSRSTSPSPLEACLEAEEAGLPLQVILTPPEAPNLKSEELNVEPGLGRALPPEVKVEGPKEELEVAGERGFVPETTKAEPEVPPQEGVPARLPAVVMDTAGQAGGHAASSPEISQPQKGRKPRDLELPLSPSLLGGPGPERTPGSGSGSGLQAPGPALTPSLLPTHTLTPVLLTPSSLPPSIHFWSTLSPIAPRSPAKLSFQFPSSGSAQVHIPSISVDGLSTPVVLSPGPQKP
The essentials: as §1

Another experiment addresses T3, GABPA (Homo sapiens, UniProt Q06546 1-454).
T3 sequence: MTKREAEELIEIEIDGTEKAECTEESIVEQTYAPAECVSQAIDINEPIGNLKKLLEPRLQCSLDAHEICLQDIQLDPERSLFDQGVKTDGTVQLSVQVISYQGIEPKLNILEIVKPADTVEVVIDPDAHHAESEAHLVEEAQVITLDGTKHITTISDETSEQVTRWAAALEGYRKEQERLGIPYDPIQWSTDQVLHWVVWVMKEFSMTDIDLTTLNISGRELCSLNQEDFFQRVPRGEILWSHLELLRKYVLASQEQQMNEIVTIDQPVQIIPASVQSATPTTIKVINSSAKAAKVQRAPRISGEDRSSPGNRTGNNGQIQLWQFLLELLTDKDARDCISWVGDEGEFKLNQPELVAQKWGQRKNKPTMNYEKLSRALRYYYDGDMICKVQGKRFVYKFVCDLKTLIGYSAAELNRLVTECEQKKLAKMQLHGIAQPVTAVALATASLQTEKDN
Put shortly:
as §1

The target in the next experiment is T4, ERG (Homo sapiens, UniProt P11308 1-479).
T4 sequence: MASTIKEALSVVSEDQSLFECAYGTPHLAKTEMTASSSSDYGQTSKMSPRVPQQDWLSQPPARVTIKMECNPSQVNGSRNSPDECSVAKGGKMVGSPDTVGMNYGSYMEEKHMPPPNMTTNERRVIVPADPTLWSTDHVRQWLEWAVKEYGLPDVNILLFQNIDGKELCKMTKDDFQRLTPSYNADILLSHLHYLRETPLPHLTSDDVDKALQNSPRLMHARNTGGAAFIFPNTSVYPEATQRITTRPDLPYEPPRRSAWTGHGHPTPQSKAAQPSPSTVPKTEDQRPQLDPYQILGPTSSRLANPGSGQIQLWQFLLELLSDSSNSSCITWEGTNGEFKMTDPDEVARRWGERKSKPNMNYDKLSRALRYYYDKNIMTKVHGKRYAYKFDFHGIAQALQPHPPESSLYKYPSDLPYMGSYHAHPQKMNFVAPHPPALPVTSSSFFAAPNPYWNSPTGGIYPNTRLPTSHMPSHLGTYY
The essentials: as §1

For a further experiment, the target named is ELF1 (Homo sapiens, UniProt P32519 1-619). Put shortly:
as §1

In another experiment the target is T5, EHF (Homo sapiens, UniProt Q9NZC4 1-300).
T5 sequence: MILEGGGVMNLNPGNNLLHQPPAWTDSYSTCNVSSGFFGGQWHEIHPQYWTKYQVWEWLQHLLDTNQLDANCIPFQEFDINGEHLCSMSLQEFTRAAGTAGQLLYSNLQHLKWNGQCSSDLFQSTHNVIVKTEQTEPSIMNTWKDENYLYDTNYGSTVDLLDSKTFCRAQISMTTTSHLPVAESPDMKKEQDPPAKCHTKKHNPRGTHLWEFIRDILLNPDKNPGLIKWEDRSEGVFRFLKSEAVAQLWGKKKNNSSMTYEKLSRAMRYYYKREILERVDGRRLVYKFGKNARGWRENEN
The essentials:
as §1

The target in another experiment is SPI1 (Homo sapiens, UniProt P17947 1-270). The essentials: as §1
The next experiment addresses SPIB (Homo sapiens, UniProt Q01892 1-262). Put shortly: as §1
Another experiment has as its target T6, ELK3 (Homo sapiens, UniProt P41970 1-407).
T6 sequence: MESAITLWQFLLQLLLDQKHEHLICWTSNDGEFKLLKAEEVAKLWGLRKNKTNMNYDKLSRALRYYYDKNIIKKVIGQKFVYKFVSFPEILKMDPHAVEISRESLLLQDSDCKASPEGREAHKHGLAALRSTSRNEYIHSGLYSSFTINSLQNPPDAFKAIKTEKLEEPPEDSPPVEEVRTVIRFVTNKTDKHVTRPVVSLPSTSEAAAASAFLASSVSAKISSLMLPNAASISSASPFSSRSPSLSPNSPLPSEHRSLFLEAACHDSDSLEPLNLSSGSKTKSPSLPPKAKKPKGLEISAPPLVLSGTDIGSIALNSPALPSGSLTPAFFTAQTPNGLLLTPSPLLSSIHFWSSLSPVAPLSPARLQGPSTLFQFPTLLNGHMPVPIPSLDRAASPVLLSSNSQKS
Put shortly: as §1

Chain of SPIB (Q01892 whole entry): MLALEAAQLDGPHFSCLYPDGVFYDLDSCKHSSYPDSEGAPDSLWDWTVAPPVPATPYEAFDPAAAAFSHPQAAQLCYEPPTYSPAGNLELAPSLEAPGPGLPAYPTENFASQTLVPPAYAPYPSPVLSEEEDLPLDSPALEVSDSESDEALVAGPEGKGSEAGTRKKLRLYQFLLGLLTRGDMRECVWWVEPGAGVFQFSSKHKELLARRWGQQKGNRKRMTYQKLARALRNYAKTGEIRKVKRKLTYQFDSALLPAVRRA
Chain of ELF1 (P32519 whole entry): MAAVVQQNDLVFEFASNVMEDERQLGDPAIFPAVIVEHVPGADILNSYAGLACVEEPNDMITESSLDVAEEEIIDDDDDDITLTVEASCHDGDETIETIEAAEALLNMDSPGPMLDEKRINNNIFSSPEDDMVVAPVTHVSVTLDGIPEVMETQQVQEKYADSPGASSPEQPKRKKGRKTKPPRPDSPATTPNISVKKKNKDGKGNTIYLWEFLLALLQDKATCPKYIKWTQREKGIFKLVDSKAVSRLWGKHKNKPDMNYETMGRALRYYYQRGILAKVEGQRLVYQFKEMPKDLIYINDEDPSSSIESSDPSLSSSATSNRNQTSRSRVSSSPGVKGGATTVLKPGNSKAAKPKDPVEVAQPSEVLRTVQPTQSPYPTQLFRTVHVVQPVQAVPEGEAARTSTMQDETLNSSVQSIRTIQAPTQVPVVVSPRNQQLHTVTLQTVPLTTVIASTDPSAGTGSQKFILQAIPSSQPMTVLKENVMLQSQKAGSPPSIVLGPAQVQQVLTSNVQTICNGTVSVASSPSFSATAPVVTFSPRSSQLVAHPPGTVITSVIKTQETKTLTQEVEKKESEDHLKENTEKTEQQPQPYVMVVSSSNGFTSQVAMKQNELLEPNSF

Turning to TCATTC, the binding signal in the experiment with FLI1 is 1.27 fold enrichment (6-mer frequency, TF over GST control); with ELK1, 1.22 fold enrichment (6-mer frequency, TF over GST control); with GABPA it was 1.26 fold enrichment (6-mer frequency, TF over GST control); with ERG, 1.27 fold enrichment (6-mer frequency, TF over GST control); with ELF1, 1.28 fold enrichment (6-mer frequency, TF over GST control); in the experiment with EHF it was 1.17 fold enrichment (6-mer frequency, TF over GST control). Further, the binding signal in the experiment with SPI1 is 1.24 fold enrichment (6-mer frequency, TF over GST control); with SPIB, 1.19 fold enrichment (6-mer frequency, TF over GST control); with ELK3, 1.28 fold enrichment (6-mer frequency, TF over GST control).

On to TTACTA, for which the binding signal with FLI1 is 1.34 fold enrichment (6-mer frequency, TF over GST control); with ELK1, 1.31 fold enrichment (6-mer frequency, TF over GST control); in the experiment with GABPA, 1.36 fold enrichment (6-mer frequency, TF over GST control); with ERG, 1.33 fold enrichment (6-mer frequency, TF over GST control); with ELF1, 1.28 fold enrichment (6-mer frequency, TF over GST control); with EHF, 1.23 fold enrichment (6-mer frequency, TF over GST control). Further, the binding signal with SPI1 was 1.27 fold enrichment (6-mer frequency, TF over GST control); in the experiment with SPIB, 1.36 fold enrichment (6-mer frequency, TF over GST control); in the experiment with ELK3, 1.31 fold enrichment (6-mer frequency, TF over GST control).

Turning to CTGTTT, the binding signal is 1.48 fold enrichment (6-mer frequency, TF over GST control) with FLI1; 1.36 fold enrichment (6-mer frequency, TF over GST control) with ELK1; 1.41 fold enrichment (6-mer frequency, TF over GST control) with GABPA; 1.4 fold enrichment (6-mer frequency, TF over GST control) with ERG; 1.4 fold enrichment (6-mer frequency, TF over GST control) with ELF1; 1.34 fold enrichment (6-mer frequency, TF over GST control) in the experiment with EHF. Also, the binding signal in the experiment with SPI1 was 1.6 fold enrichment (6-mer frequency, TF over GST control); with SPIB it was 1.43 fold enrichment (6-mer frequency, TF over GST control); with ELK3 it was 1.34 fold enrichment (6-mer frequency, TF over GST control).

On to CCGAAT, for which the binding signal in the experiment with FLI1 was 1.23 fold enrichment (6-mer frequency, TF over GST control); with ELK1 it was 1.1 fold enrichment (6-mer frequency, TF over GST control); with GABPA it was 1.25 fold enrichment (6-mer frequency, TF over GST control); with ERG it was 1.07 fold enrichment (6-mer frequency, TF over GST control); with ELF1, 1.22 fold enrichment (6-mer frequency, TF over GST control); in the experiment with EHF it was 1.24 fold enrichment (6-mer frequency, TF over GST control). Further, the binding signal with SPI1 was 1.2 fold enrichment (6-mer frequency, TF over GST control); in the experiment with SPIB, 1.22 fold enrichment (6-mer frequency, TF over GST control); with ELK3, 1.14 fold enrichment (6-mer frequency, TF over GST control).

For the sequence ACAATA, the binding signal is 1.13 fold enrichment (6-mer frequency, TF over GST control) in the experiment with FLI1; 1.12 fold enrichment (6-mer frequency, TF over GST control) with ELK1; 1.29 fold enrichment (6-mer frequency, TF over GST control) in the experiment with GABPA; 1.13 fold enrichment (6-mer frequency, TF over GST control) in the experiment with ERG; 1.1 fold enrichment (6-mer frequency, TF over GST control) in the experiment with ELF1; 1.16 fold enrichment (6-mer frequency, TF over GST control) with EHF. For the same sequence, the binding signal with SPI1 was 1.16 fold enrichment (6-mer frequency, TF over GST control); in the experiment with SPIB, 1.2 fold enrichment (6-mer frequency, TF over GST control); with ELK3, 1.23 fold enrichment (6-mer frequency, TF over GST control).

In the case of AGCTCC, the binding signal in the experiment with FLI1 is 1.38 fold enrichment (6-mer frequency, TF over GST control); with ELK1 it was 1.23 fold enrichment (6-mer frequency, TF over GST control); with GABPA, 1.32 fold enrichment (6-mer frequency, TF over GST control); with ERG, 1.2 fold enrichment (6-mer frequency, TF over GST control); in the experiment with ELF1 it was 1.28 fold enrichment (6-mer frequency, TF over GST control); in the experiment with EHF, 1.31 fold enrichment (6-mer frequency, TF over GST control). For the same sequence, the binding signal with SPI1 is 1.25 fold enrichment (6-mer frequency, TF over GST control); with SPIB, 1.21 fold enrichment (6-mer frequency, TF over GST control); in the experiment with ELK3 it was 1.17 fold enrichment (6-mer frequency, TF over GST control).

Regarding CTATAT, the binding signal is 1.38 fold enrichment (6-mer frequency, TF over GST control) in the experiment with FLI1; 1.42 fold enrichment (6-mer frequency, TF over GST control) in the experiment with ELK1; 1.35 fold enrichment (6-mer frequency, TF over GST control) with GABPA; 1.34 fold enrichment (6-mer frequency, TF over GST control) with ERG; 1.5 fold enrichment (6-mer frequency, TF over GST control) with ELF1; 1.42 fold enrichment (6-mer frequency, TF over GST control) with EHF. Besides, the binding signal with SPI1 was 1.32 fold enrichment (6-mer frequency, TF over GST control); in the experiment with SPIB it was 1.47 fold enrichment (6-mer frequency, TF over GST control); with ELK3, 1.47 fold enrichment (6-mer frequency, TF over GST control).
